{"source": "PubChem BioAssay AID1159580", "about": "(chemical genetic matrix, 2015)", "assay": "chemical genetic growth profiling, strain panel (AID 1159580);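 note: tested at 20 µM; growth read once vehicle control cultures reached saturation at 30 °C; 1 = growth at the plate median or of vehicle wells; lower values mean less growth of the strain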", "conditions": "growth OD", "note": "Hit rate of the full screen: of about 5,500 compounds, about 2,000 (36%) were called active. Another 18% or so got no clear call; they are omitted. Some of the results follow. Values without a mark were called inactive. Cut-off read from the data, not from the text of the source: active = normalized growth mostly below about 0.91 (no sharp cut-off); inconclusive = no clear call, values can overlap the other calls; inactive = mostly above about 0.92.", "data": [{"molecule": "Nc1ncnc2c1ncn2C1O[C@H](COP(=O)(O)O)[C@@H](O)[C@H]1O", "note": "(some centres not stated)", "values": [{"measurement": "normalized growth", "setting": "S. cerevisiae deletion strains, locus YJR075W, strain HOC1, active compounds read low", "value": 1.04}, {"measurement": "normalized growth", "setting": "S. cerevisiae deletion strains, locus YKL009W, strain mrt4, active compounds read low", "value": 1.02}, {"measurement": "normalized growth", "setting": "S. cerevisiae deletion strains, locus YKL068W, active compounds read low", "value": 0.993}, {"measurement": "normalized growth", "setting": "S. cerevisiae deletion strains, locus YKL085W, strain MDH1 (second series), active compounds read low", "value": 1}, {"measurement": "normalized growth", "setting": "S. cerevisiae deletion strains, locus YKL085W, strain MDH1, active compounds read low", "value": 1}, {"measurement": "normalized growth", "setting": "S. cerevisiae deletion strains, locus YKL160W, strain elf1, active compounds read low", "value": 1}, {"measurement": "normalized growth", "setting": "S. cerevisiae deletion strains, locus YKL190W, strain CNB1, active compounds read low", "value": 1.01}, {"measurement": "normalized growth", "setting": "S. cerevisiae deletion strains, locus YKR001C, strain vps1, active compounds read low", "value": "0.581 (active)"}, {"measurement": "normalized growth", "setting": "S. cerevisiae deletion strains, locus YKR026C, strain gcn3, active compounds read low", "value": 1}, {"measurement": "normalized growth", "setting": "S. cerevisiae deletion strains, locus YKR091W, strain srl3, active compounds read low", "value": 0.995}, {"measurement": "normalized growth", "setting": "S. cerevisiae deletion strains, locus YLL001W, strain dnm1, active compounds read low", "value": 1.03}, {"measurement": "normalized growth", "setting": "S. cerevisiae deletion strains, locus YLL026W, active compounds read low", "value": 1.01}, {"measurement": "normalized growth", "setting": "S. cerevisiae deletion strains, locus YLL041C, strain sdh2, active compounds read low", "value": 0.981}, {"measurement": "normalized growth", "setting": "S. cerevisiae deletion strains, locus YLR027C, strain aat2, active compounds read low", "value": 1.02}, {"measurement": "normalized growth", "setting": "S. cerevisiae deletion strains, locus YLR039C, strain RIC1, active compounds read low", "value": 1.04}, {"measurement": "normalized growth", "setting": "S. cerevisiae deletion strains, locus YLR058C, strain SHM2, active compounds read low", "value": 1.02}, {"measurement": "normalized growth", "setting": "S. cerevisiae deletion strains, locus YLR102C, strain apc9, active compounds read low", "value": 0.962}, {"measurement": "normalized growth", "setting": "S. cerevisiae deletion strains, locus YLR113W, strain HOG1, active compounds read low", "value": 1}, {"measurement": "normalized growth", "setting": "S. cerevisiae deletion strains, locus YLR221C, strain rsa3, active compounds read low", "value": 0.969}, {"measurement": "normalized growth", "setting": "S. cerevisiae deletion strains, locus YLR258W, strain gsy2, active compounds read low", "value": 0.987}, {"measurement": "normalized growth", "setting": "S. cerevisiae deletion strains, locus YLR262C, strain YPT6 (second series), active compounds read low", "value": 1.03}, {"measurement": "normalized growth", "setting": "S. cerevisiae deletion strains, locus YLR262C, strain YPT6, active compounds read low", "value": 1.02}, {"measurement": "normalized growth", "setting": "S. cerevisiae deletion strains, locus YLR268W, strain sec22, active compounds read low", "value": "0.627 (active)"}, {"measurement": "normalized growth", "setting": "S. cerevisiae deletion strains, locus YLR320W, strain mms22, active compounds read low", "value": 0.983}, {"measurement": "normalized growth", "setting": "S. cerevisiae deletion strains, locus YLR330W, strain CHS5, active compounds read low", "value": 1.01}, {"measurement": "normalized growth", "setting": "S. cerevisiae deletion strains, locus YLR342W, strain FKS1 (second series), active compounds read low", "value": 1.04}, {"measurement": "normalized growth", "setting": "S. cerevisiae deletion strains, locus YLR342W, strain FKS1, active compounds read low", "value": 1.02}, {"measurement": "normalized growth", "setting": "S. cerevisiae deletion strains, locus YLR357W, strain rsc2, active compounds read low", "value": 1.02}, {"measurement": "normalized growth", "setting": "S. cerevisiae deletion strains, locus YLR370C, strain arc18, active compounds read low", "value": 1.01}, {"measurement": "normalized growth", "setting": "S. cerevisiae deletion strains, locus YLR371W, strain rom2, active compounds read low", "value": 0.986}, {"measurement": "normalized growth", "setting": "S. cerevisiae deletion strains, locus YLR384C, strain iki3, active compounds read low", "value": 1}, {"measurement": "normalized growth", "setting": "S. cerevisiae deletion strains, locus YLR418C, strain cdc73, active compounds read low", "value": "0.471 (active)"}, {"measurement": "normalized growth", "setting": "S. cerevisiae deletion strains, locus YML016C, strain PPZ1, active compounds read low", "value": 1.01}, {"measurement": "normalized growth", "setting": "S. cerevisiae deletion strains, locus YML032C, strain rad52, active compounds read low", "value": "0.417 (active)"}, {"measurement": "normalized growth", "setting": "S. cerevisiae deletion strains, locus YML120C, strain ndi1, active compounds read low", "value": 1.01}, {"measurement": "normalized growth", "setting": "S. cerevisiae deletion strains, locus YML124C, strain tub3, active compounds read low", "value": "0.829 (active)"}, {"measurement": "normalized growth", "setting": "S. cerevisiae deletion strains, locus YMR058W, strain fet3, active compounds read low", "value": 1.01}, {"measurement": "normalized growth", "setting": "S. cerevisiae deletion strains, locus YMR078C, strain ctf18, active compounds read low", "value": "0.838 (active)"}, {"measurement": "normalized growth", "setting": "S. cerevisiae deletion strains, locus YMR125W, strain sto1, active compounds read low", "value": 0.987}, {"measurement": "normalized growth", "setting": "S. cerevisiae deletion strains, locus YMR129W, active compounds read low", "value": 0.994}, {"measurement": "normalized growth", "setting": "S. cerevisiae deletion strains, locus YMR205C, strain PFK2, active compounds read low", "value": 1.02}, {"measurement": "normalized growth", "setting": "S. cerevisiae deletion strains, locus YMR223W, strain ubp8, active compounds read low", "value": "0.81 (active)"}, {"measurement": "normalized growth", "setting": "S. cerevisiae deletion strains, locus YMR231W, strain pep5, active compounds read low", "value": 0.999}, {"measurement": "normalized growth", "setting": "S. cerevisiae deletion strains, locus YMR263W, strain SAP30, active compounds read low", "value": 1.01}, {"measurement": "normalized growth", "setting": "S. cerevisiae deletion strains, locus YMR307W, strain GAS1, active compounds read low", "value": 0.974}, {"measurement": "normalized growth", "setting": "S. cerevisiae deletion strains, locus YNL067W, strain RPL9B, active compounds read low", "value": 1.02}, {"measurement": "normalized growth", "setting": "S. cerevisiae deletion strains, locus YNL071W, strain lat1, active compounds read low", "value": 0.998}, {"measurement": "normalized growth", "setting": "S. cerevisiae deletion strains, locus YNL128W, strain TEP1, active compounds read low", "value": 1.02}, {"measurement": "normalized growth", "setting": "S. cerevisiae deletion strains, locus YNL153C, strain GIM3, active compounds read low", "value": 1.01}, {"measurement": "normalized growth", "setting": "S. cerevisiae deletion strains, locus YNL183C, strain NPR1, active compounds read low", "value": 0.97}, {"measurement": "normalized growth", "setting": "S. cerevisiae deletion strains, locus YNL209W, strain ssb2, active compounds read low", "value": 0.998}, {"measurement": "normalized growth", "setting": "S. cerevisiae deletion strains, locus YNL233W, strain BNI4, active compounds read low", "value": 1.01}, {"measurement": "normalized growth", "setting": "S. cerevisiae deletion strains, locus YNL248C, strain rpa49, active compounds read low", "value": 0.977}, {"measurement": "normalized growth", "setting": "S. cerevisiae deletion strains, locus YNL250W, strain rad50, active compounds read low", "value": 1}, {"measurement": "normalized growth", "setting": "S. cerevisiae deletion strains, locus YNL271C, strain bni1, active compounds read low", "value": "0.895 (active)"}, {"measurement": "normalized growth", "setting": "S. cerevisiae deletion strains, locus YNL298W, strain CLA4, active compounds read low", "value": 0.918}, {"measurement": "normalized growth", "setting": "S. cerevisiae deletion strains, locus YNL307C, strain MCK1, active compounds read low", "value": "0.847 (active)"}, {"measurement": "normalized growth", "setting": "S. cerevisiae deletion strains, locus YNL322C, strain KRE1 (second series), active compounds read low", "value": 0.991}, {"measurement": "normalized growth", "setting": "S. cerevisiae deletion strains, locus YNL322C, strain KRE1, active compounds read low", "value": 1.01}, {"measurement": "normalized growth", "setting": "S. cerevisiae deletion strains, locus YNR049C, strain mso1, active compounds read low", "value": 0.994}, {"measurement": "normalized growth", "setting": "S. cerevisiae deletion strains, locus YNR052C, strain pop2, active compounds read low", "value": "0.476 (active)"}, {"measurement": "normalized growth", "setting": "S. cerevisiae deletion strains, locus YOL006C, strain TOP1, active compounds read low", "value": 1.04}, {"measurement": "normalized growth", "setting": "S. cerevisiae deletion strains, locus YOL012C, strain htz1", "value": 0.221}, {"measurement": "normalized growth", "setting": "S. cerevisiae deletion strains, locus YOL147C, strain pex11, active compounds read low", "value": "0.516 (active)"}, {"measurement": "normalized growth", "setting": "S. cerevisiae deletion strains, locus YOR001W, strain rrp6, active compounds read low", "value": 1.02}, {"measurement": "normalized growth", "setting": "S. cerevisiae deletion strains, locus YOR061W, strain CKA2, active compounds read low", "value": 1.01}, {"measurement": "normalized growth", "setting": "S. cerevisiae deletion strains, locus YOR069W, strain VPS5, active compounds read low", "value": 1.01}, {"measurement": "normalized growth", "setting": "S. cerevisiae deletion strains, locus YOR070C, strain gyp1, active compounds read low", "value": 0.995}, {"measurement": "normalized growth", "setting": "S. cerevisiae deletion strains, locus YOR080W, strain dia2, active compounds read low", "value": 1}, {"measurement": "normalized growth", "setting": "S. cerevisiae deletion strains, locus YOR083W, strain WHI5, active compounds read low", "value": 0.988}, {"measurement": "normalized growth", "setting": "S. cerevisiae deletion strains, locus YOR106W, strain vam3, active compounds read low", "value": 1.03}, {"measurement": "normalized growth", "setting": "S. cerevisiae deletion strains, locus YOR136W, strain idh2, active compounds read low", "value": 0.953}, {"measurement": "normalized growth", "setting": "S. cerevisiae deletion strains, locus YOR144C, strain elg1, active compounds read low", "value": "0.645 (active)"}, {"measurement": "normalized growth", "setting": "S. cerevisiae deletion strains, locus YOR184W, strain ser1, active compounds read low", "value": "0.636 (active)"}, {"measurement": "normalized growth", "setting": "S. cerevisiae deletion strains, locus YOR231W, strain MKK1, active compounds read low", "value": 1.01}, {"measurement": "normalized growth", "setting": "S. cerevisiae deletion strains, locus YOR265W, strain rbl2, active compounds read low", "value": 1}, {"measurement": "normalized growth", "setting": "S. cerevisiae deletion strains, locus YOR270C, strain vph1, active compounds read low", "value": 0.996}, {"measurement": "normalized growth", "setting": "S. cerevisiae deletion strains, locus YOR290C, strain snf2, active compounds read low", "value": 0.972}, {"measurement": "normalized growth", "setting": "S. cerevisiae deletion strains, locus YOR316C, strain cot1, active compounds read low", "value": 0.969}, {"measurement": "normalized growth", "setting": "S. cerevisiae deletion strains, locus YPL051W, strain arl3, active compounds read low", "value": 1.01}, {"measurement": "normalized growth", "setting": "S. cerevisiae deletion strains, locus YPL055C, strain LGE1, active compounds read low", "value": 1.07}, {"measurement": "normalized growth", "setting": "S. cerevisiae deletion strains, locus YPL078C, strain atp4, active compounds read low", "value": 1.03}, {"measurement": "normalized growth", "setting": "S. cerevisiae deletion strains, locus YPL106C, strain sse1, active compounds read low", "value": 0.997}, {"measurement": "normalized growth", "setting": "S. cerevisiae deletion strains, locus YPL240C, strain hsp82, active compounds read low", "value": 0.998}, {"measurement": "normalized growth", "setting": "S. cerevisiae deletion strains, locus YPL241C, strain CIN2, active compounds read low", "value": 1.01}, {"measurement": "normalized growth", "setting": "S. cerevisiae deletion strains, locus YPL256C, strain CLN2, active compounds read low", "value": 0.995}, {"measurement": "normalized growth", "setting": "S. cerevisiae deletion strains, locus YPR119W, strain clb2, active compounds read low", "value": 0.935}, {"measurement": "normalized growth", "setting": "S. cerevisiae deletion strains, locus YPR141C, strain kar3, active compounds read low", "value": 0.995}, {"measurement": "normalized growth", "setting": "S. cerevisiae deletion strains, locus YPR163C, strain tif3, active compounds read low", "value": "0.725 (active)"}, {"measurement": "normalized growth", "setting": "S. cerevisiae deletion strains, locus YPR167C, strain met16, active compounds read low", "value": "0.858 (active)"}, {"measurement": "normalized growth", "setting": "S. cerevisiae deletion strains, strain wtn01, active compounds read low", "value": "0.866 (active)"}, {"measurement": "normalized growth", "setting": "S. cerevisiae strains, strain wild type, active compounds read low", "value": 1.02}]}]}
